Results filed as inconclusive are left out. Activity calls are given as the source filed them. How the source made its calls: active means hit-call score of the fitted dose curve at least 0.9, where 1 is the maximum; inconclusive means response in the unintended direction; inactive means score below 0.9.
Assays:
[1] = target: Peroxisome proliferator-activated receptor gamma (Homo sapiens) (UniProt P37231); experiment: ATG_PPARg_TRANS: Attagene TRANS-FACTORIAL HepG2 Assay for human Peroxisome Proliferator-activated Receptor-gamma (PPARg) (AID 2283007)
Procedure, shortened: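 Transient transfection of HepG2 with GAL4-UAS-driven reporter units; chemical dosing 24 h; total RNA → oligo(dT) RT → PCR with reporter primers → 6-FAM primer extension → HpaI digest 2 h 37 C → capillary electrophoresis. Positive direction vs DMSO.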

[2] = target: Nuclear receptor subfamily 1 group I member 2 (Homo sapiens) (UniProt O75469); experiment: ATG_PXR_TRANS: Attagene TRANS-FACTORIAL HepG2 Assay for human Pregnane X Receptor (PXR) (AID 2283008)
Procedure, shortened: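 Multiplexed TRANS reporter panel in HepG2; this component tracks PXR-Gal4-driven reporter mRNA after 24 h dosing, measured by RT-PCR with capillary electrophoresis fluorescence, fitted against DMSO.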

[3] = target: Retinoic acid receptor RXR-alpha (Homo sapiens) (UniProt P19793); experiment: ATG_RXRa_TRANS: Attagene TRANS-FACTORIAL HepG2 Assay for human Retinoid X Receptor alpha (RXRa) (AID 2283012)
Procedure, shortened: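 TRANS format reporting activity of exogenous RXRa-Gal4 chimera in transiently transfected HepG2, 24 h exposure. Reporter transcripts quantified by RT-PCR with capillary electrophoresis, with gain of signal scored relative to DMSO.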

[4] = target: human Retinoid X Receptor beta (RXRb), RXRB (gene 6257) (UniProt P28702); experiment: ATG_RXRb_TRANS: Attagene TRANS-FACTORIAL HepG2 Assay for human Retinoid X Receptor beta (RXRb) (AID 2283013)
Procedure, shortened: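 Readout is reporter transcript induction after 24 h dosing. It is measured by RT-PCR of total RNA followed by fluorescent capillary electrophoresis. HepG2 liver cells carry transfected multiple reporter units driven by an exogenous RXRb-Gal4 fusion; activity is relative to DMSO.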

[5] = target: human RAR-related Orphan Receptor gamma (RORg), RORC (gene 6097) (UniProt P51449); experiment: ATG_RORg_TRANS: Attagene TRANS-FACTORIAL HepG2 Assay for human RAR-related Orphan Receptor gamma (RORg) (AID 2283011)
Procedure, shortened: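 Activity is scored as increase in GAL4-UAS reporter mRNA over DMSO, detected by fluorescent RT-PCR and capillary electrophoresis in HepG2 cells transiently expressing a RORg-Gal4 chimera, 24 h after dosing.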

[6] = target: human RAR-related Orphan Receptor beta (RORb), RORB (gene 6096) (UniProt Q92753); experiment: ATG_RORb_TRANS: Attagene TRANS-FACTORIAL HepG2 Assay for human RAR-related Orphan Receptor beta (RORb) (AID 2283010)
Procedure, shortened: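 Read-out is reporter mRNA induction, quantified by RT-PCR with fluorescent capillary electrophoresis, 24 h post-dose in transiently transfected HepG2 expressing exogenous NR-Gal4 chimera. Activity fitted upward versus DMSO.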

[7] = target: human Peroxisome Proliferator-activated Receptor delta (PPARd), PPARD (gene 5467) (UniProt Q03181); experiment: ATG_PPARd_TRANS: Attagene TRANS-FACTORIAL HepG2 Assay for human Peroxisome Proliferator-activated Receptor delta (PPARd) (AID 2283002)
Procedure, shortened: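 Read-out is induced reporter mRNA, quantified by RT-PCR with fluorescent labelling and capillary electrophoresis after 24 h dosing. Cells are HepG2 transiently carrying multiple GAL4-UAS reporter units driven by exogenous NR-GAL4 chimeras; DMSO serves as baseline.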

[8] = target: human Thyroid Receptor alpha (THRa1), THRA (gene 7067) (UniProt P10827); experiment: ATG_THRa1_TRANS: Attagene TRANS-FACTORIAL HepG2 Assay for human Thyroid Receptor alpha (THRa1) (AID 2283014)
Procedure, shortened: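 First, HepG2 cells receive multiple GAL4-UAS reporter units and the chimeric receptor. They are then dosed for 24 h, after which RNA is reverse-transcribed, amplified, labelled, HpaI-cut and sized by capillary electrophoresis; gain relative to DMSO is scored.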

[9] = target: human Retinoic Acid Receptor beta (RARb), RARB (gene 5915) (UniProt P10826); experiment: ATG_RARb_TRANS: Attagene TRANS-FACTORIAL HepG2 Assay for human Retinoic Acid Receptor beta (AID 2283004)
Procedure, shortened: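 HepG2, transient MRTU transfection, NR–Gal4 chimera, 24 h treatment; RT-PCR plus CE fluorescence detection of reporter mRNA; gain of signal vs DMSO.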

[10] = target: Retinoic acid receptor alpha (Homo sapiens) (UniProt P10276); experiment: ATG_RARa_TRANS: Attagene TRANS-FACTORIAL HepG2 Assay for human Retinoic Acid Receptor alpha (RARa) (AID 2283005)
Procedure, shortened: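 Reporter transcripts, measured by RT-PCR with fluorescent labeling and capillary electrophoresis after 24 h dosing, reflect activity of an exogenous human RARa–GAL4 fusion in transiently transfected HepG2. Fitted for increase relative to DMSO.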

[11] = target: human Retinoic Acid Receptor gamma (RARg), RARG (gene 5916) (UniProt P13631); experiment: ATG_RARg_TRANS: Attagene TRANS-FACTORIAL HepG2 Assay for human Retinoic Acid Receptor gamma (RARg) (AID 2283009)
Procedure, shortened: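 Transactivation of exogenous RARg-Gal4 fusion measured as reporter transcript induction after 24 h in transfected HepG2 cells. RNA reverse-transcribed, amplified, fluorescently labeled and resolved by capillary electrophoresis; increase relative to DMSO.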

Measured: AC50

Chain of Nuclear receptor subfamily 1 group I member 2 (Homo sapiens) (O75469 whole entry, looked up, the tested form may be a part): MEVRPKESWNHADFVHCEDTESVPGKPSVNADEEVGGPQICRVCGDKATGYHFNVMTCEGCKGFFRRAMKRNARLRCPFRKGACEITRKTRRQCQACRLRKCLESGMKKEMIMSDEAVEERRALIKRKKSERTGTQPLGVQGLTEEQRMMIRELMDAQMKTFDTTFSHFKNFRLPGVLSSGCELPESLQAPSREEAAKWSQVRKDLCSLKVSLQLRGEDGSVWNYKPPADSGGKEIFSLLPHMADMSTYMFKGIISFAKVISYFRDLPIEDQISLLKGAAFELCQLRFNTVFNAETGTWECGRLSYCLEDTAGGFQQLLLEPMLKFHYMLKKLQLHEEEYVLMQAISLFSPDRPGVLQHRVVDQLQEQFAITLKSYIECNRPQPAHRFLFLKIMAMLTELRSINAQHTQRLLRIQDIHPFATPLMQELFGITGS
Chain of Retinoic acid receptor RXR-alpha (Homo sapiens) (P19793 whole entry, looked up, the tested form may be a part): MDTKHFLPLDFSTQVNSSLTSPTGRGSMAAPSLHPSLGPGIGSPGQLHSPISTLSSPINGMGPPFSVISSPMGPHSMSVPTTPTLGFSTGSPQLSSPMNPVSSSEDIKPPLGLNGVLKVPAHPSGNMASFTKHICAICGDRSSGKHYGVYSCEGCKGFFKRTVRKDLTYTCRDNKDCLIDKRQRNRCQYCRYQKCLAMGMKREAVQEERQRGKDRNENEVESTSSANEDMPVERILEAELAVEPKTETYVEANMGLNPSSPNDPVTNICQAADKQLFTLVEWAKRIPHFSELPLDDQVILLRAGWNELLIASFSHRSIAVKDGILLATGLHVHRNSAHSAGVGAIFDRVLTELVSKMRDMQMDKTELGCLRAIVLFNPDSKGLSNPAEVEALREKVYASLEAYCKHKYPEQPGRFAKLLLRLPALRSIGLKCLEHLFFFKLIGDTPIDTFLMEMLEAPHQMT
Chain of human RAR-related Orphan Receptor gamma (RORg), RORC (gene 6097) (P51449 whole entry, looked up, the tested form may be a part): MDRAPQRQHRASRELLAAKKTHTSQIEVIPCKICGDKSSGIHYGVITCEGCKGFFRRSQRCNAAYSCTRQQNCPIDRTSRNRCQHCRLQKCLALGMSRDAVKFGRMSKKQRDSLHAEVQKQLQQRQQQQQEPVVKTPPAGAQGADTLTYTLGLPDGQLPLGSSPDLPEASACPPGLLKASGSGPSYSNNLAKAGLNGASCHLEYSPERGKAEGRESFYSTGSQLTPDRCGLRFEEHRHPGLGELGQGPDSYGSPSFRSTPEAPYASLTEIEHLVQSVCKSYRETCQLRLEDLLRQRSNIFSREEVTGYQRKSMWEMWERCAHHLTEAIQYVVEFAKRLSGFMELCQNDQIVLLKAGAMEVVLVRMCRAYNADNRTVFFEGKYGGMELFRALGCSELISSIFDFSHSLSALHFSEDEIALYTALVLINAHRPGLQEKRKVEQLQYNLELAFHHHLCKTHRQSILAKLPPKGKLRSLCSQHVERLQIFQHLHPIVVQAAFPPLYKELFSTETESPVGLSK
Chain of human Retinoid X Receptor beta (RXRb), RXRB (gene 6257) (P28702 whole entry, looked up, the tested form may be a part): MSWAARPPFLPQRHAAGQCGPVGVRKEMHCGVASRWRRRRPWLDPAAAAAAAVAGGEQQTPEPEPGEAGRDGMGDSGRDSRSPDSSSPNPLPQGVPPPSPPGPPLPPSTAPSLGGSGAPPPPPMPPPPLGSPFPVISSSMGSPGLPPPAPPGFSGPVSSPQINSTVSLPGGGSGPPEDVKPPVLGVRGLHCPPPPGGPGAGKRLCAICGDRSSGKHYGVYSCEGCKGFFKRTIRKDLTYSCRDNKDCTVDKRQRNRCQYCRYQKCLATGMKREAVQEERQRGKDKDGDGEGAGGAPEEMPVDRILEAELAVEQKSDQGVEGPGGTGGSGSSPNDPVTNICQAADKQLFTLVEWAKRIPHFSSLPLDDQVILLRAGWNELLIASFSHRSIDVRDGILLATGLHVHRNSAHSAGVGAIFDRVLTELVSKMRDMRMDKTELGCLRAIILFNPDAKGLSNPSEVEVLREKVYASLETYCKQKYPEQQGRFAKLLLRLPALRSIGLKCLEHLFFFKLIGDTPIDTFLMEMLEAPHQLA
Chain of human RAR-related Orphan Receptor beta (RORb), RORB (gene 6096) (Q92753 whole entry, looked up, the tested form may be a part): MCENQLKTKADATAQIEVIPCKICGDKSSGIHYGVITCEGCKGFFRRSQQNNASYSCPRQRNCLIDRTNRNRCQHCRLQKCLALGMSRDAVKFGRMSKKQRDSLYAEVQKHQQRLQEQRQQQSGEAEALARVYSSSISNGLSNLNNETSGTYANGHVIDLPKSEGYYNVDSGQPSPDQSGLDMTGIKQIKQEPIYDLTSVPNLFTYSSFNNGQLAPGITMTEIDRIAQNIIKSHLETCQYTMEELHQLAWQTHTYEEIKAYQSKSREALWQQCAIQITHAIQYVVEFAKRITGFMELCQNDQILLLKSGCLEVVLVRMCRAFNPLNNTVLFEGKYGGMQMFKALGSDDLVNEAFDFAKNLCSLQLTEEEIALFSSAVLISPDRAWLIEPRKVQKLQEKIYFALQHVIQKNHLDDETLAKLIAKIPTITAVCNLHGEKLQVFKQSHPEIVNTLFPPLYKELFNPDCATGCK
Chain of Peroxisome proliferator-activated receptor gamma (Homo sapiens) (P37231 whole entry, looked up, the tested form may be a part): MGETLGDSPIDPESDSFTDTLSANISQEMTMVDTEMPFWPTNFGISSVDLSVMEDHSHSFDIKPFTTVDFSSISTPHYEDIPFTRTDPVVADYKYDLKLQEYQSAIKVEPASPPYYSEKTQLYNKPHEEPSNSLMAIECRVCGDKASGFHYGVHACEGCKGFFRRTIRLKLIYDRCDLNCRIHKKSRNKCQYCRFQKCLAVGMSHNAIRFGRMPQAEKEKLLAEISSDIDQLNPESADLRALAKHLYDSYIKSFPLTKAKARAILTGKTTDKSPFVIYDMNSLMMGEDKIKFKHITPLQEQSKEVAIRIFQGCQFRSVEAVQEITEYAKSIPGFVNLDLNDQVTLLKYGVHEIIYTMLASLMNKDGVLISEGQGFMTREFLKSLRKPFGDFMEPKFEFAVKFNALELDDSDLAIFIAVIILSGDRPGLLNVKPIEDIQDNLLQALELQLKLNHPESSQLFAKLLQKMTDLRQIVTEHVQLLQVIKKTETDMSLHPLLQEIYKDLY
Chain of human Retinoic Acid Receptor gamma (RARg), RARG (gene 5916) (P13631 whole entry, looked up, the tested form may be a part): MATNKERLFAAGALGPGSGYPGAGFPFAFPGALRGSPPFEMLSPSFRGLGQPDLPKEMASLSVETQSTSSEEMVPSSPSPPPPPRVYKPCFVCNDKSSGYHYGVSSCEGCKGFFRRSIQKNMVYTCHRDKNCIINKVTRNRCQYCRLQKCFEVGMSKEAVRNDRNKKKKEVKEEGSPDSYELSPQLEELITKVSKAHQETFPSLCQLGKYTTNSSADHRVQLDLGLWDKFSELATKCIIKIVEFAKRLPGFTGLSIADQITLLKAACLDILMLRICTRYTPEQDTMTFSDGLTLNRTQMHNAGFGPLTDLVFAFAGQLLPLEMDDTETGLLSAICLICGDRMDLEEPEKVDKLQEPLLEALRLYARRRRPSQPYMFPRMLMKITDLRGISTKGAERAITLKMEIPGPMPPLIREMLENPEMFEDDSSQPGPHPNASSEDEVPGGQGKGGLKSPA
Chain of Retinoic acid receptor alpha (Homo sapiens) (P10276 whole entry, looked up, the tested form may be a part): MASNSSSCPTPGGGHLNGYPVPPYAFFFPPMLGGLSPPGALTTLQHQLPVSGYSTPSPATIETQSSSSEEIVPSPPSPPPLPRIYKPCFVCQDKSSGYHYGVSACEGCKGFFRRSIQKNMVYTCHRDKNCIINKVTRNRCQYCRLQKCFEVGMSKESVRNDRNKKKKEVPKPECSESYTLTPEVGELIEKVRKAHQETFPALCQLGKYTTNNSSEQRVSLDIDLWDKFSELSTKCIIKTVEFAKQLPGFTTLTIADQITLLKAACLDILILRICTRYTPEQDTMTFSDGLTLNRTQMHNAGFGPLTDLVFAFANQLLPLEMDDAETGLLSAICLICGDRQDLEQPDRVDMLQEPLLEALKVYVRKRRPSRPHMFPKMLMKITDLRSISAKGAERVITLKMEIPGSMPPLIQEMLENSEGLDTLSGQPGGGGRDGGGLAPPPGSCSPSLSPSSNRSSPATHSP
Chain of human Thyroid Receptor alpha (THRa1), THRA (gene 7067) (P10827 whole entry, looked up, the tested form may be a part): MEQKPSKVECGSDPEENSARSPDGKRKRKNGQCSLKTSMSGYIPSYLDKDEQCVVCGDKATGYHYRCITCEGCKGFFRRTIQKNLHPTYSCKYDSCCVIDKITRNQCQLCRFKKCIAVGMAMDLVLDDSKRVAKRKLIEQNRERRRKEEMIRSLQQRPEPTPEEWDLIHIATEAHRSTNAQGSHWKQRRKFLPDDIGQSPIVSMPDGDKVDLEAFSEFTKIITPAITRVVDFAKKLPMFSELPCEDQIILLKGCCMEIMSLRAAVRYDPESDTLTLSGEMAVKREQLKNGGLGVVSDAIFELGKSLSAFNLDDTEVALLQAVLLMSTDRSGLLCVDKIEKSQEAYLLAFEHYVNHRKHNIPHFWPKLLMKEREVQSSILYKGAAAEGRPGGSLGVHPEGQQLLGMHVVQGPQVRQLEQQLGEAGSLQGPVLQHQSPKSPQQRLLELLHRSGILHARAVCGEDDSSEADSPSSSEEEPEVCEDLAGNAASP
Chain of human Peroxisome Proliferator-activated Receptor delta (PPARd), PPARD (gene 5467) (Q03181 whole entry, looked up, the tested form may be a part): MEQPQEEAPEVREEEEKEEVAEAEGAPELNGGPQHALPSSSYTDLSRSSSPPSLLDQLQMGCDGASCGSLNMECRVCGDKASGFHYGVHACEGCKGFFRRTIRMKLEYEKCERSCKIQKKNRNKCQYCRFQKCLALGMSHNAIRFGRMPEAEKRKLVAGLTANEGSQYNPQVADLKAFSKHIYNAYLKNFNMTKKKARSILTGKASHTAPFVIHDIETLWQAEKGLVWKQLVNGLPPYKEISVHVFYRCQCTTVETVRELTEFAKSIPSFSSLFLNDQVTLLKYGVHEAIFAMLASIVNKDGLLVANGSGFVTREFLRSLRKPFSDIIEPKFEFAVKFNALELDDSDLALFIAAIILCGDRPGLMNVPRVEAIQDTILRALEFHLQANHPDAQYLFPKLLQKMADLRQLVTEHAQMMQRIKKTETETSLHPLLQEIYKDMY

CC1=CCC(=C(C)C)CC1
inactive: [1] | [3] | [4]
active: [2] 6.82 µM

CCCC1CCC(=O)CC1
inactive: [5]

Cc1ccc(C(C)(C)O)cc1
inactive: [2] | [5] | [3]

CC(C)CCOC(=O)CC(C)C
inactive: [2] | [6] | [3]

[Na+]
inactive: [7] | [4] | [8]

Nc1cc([N+](=O)[O-])ccc1C(=O)O
not listed: [4] | [7] | [8]
inactive: all other assays above

CCCC1CCOC(C)S1 (stereo not given)
inactive: [2] | [5] | [3]
